The values that follow come from PubChem BioAssay.

Active and inactive are the calls of the source.

Assay [1] can be described thus: small molecules captured by biotinylated probe aFSTL3 – biochemical, small-molecule microarray, fluorescence 635/667, stem cell growth factor project, primary screen (AID 1064).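 Note: measures binding of the biotinylated anti-FSTL3 antibody to printed compounds.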 Particulars: higher = more signal.
A short description of assay [2]: binders from COS7 lysate, DM2A8 probe, primary screen, torsin A project, cell lysate, small-molecule microarray, fluorescence 635/667 (AID 1065). Particulars: higher = more signal, COS7 lysate expressing mutant human TOR1A.
Assay [3] is described as follows: small molecules captured by biotinylated probe aFGF2 – biochemical, small-molecule microarray, fluorescence 635/667, stem cell growth factor project, primary screen (AID 1067).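 Note: measures binding of biotinylated aFGF2 protein to printed compounds on slides; z-score merges feature fluorescence and signal-to-noise across triplicate slides.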 Conditions: higher = more signal.
A short description of assay [4]: small molecules captured by biotinylated probe aFGF10 – biochemical, small-molecule microarray, fluorescence 635/667, stem cell growth factor project, primary screen (AID 1071).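 Note: score merges 667 nm spot intensity and signal to noise from triplicate slides.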 Conditions: higher = more signal.
Assay [5] concerns the target Neurogenic locus notch homolog protein 2 (Homo sapiens) (UniProt Q04721). The assay can be described thus: small molecules binding Notch2 protein – biochemical, small-molecule microarray, 635 nm fluorescence, stem cell growth factors, primary screen (AID 1073). Conditions: higher = more signal.
Assay [6] addresses Pro-neuregulin-1, membrane-bound isoform (Homo sapiens) (UniProt Q02297). The assay can be described thus: small molecules binding neuregulin-1 protein – biochemical, small-molecule microarray, fluorescence 635/667, psychiatric disease protein project, primary screen (AID 1075).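 Note: score combines 667 nm spot fluorescence with signal to noise.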 Conditions: NRG1 binding, 635 nm fluorescence, higher = more signal.
Assay [7] deals with Neuregulin-1 EGF-like domain. The assay can be described thus: small molecules binding NRG1 EGF domain – biochemical, small-molecule microarray, 635 nm fluorescence, primary screen (AID 1081).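 Note: binding of the protein to compounds printed on small-molecule microarray slides.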 Conditions: higher = more signal.
Assay [8] in a line: FRG1 expression reporter modulators in myotubes – cell-based, C2C12 myotubes, firefly/Renilla luciferase, luminescence, FRG1 inhibition for FSHD, primary screen (AID 1084). Conditions: FRG1 promoter luciferase, higher = more signal, called active from +8 up or from −8 down.
Assay [9] can be described thus: small molecules captured by biotinylated probe aFST – biochemical, small-molecule microarray, fluorescence 635/667, stem cell growth factor project, primary screen (AID 1086).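 Note: score merges 667 nm fluorescence with signal-to-noise of each printed compound spot.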 Conditions: higher = more signal.
The nature of assay [10]: binders of probe aHhip on microarray, primary screen, stem cell growth factor project, biochemical, small-molecule microarray, fluorescence 635/667 (AID 1087).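 Note: score merges spot fluorescence at 667nm with spot signal to noise ratio.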 Conditions: higher = more signal.
The test system of assay [11] is PRMT1 (protein arginine N-methyltransferase 1). The assay can be described thus: small molecules binding arginine methyltransferase PRMT1 – biochemical, small-molecule microarray, 635 nm fluorescence, primary screen (AID 1088).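 Note: binding of Prmt1 protein to compounds spotted on small-molecule microarray slides.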 Particulars: higher = more signal.
Assay [12] is described as follows: growth effects on S. cerevisiae YJM789 – YJM789 clinical isolate, OD600, 24 h, basal, primary screen (AID 1089).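 Note: growth of clinical yeast isolate S. cerevisiae YJM 789 seeded 1000 cells per well; test concentration not given here.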 Particulars: higher = more signal, called active from +8 up or from −8 down.
Assay [13] in a line: S. pombe growth modifiers, basal conditions – strain 972, OD600, 24 h, no modulator, primary screen (AID 1090).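 Note: basal condition with compound alone and no growth modifier present; test concentration not given here.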 Particulars: S. pombe 972 growth, higher = more signal, called active from +8 up or from −8 down.
Assay [14] in a line: budding yeast growth modifiers under rapamycin – strain BY4716, OD600, 96 h, primary screen (AID 1091). Note: test concentration not given here. Conditions: S. cerevisiae BY4716 + rapamycin, higher = more signal, called active from +8 up or from −8 down.
Assay [15] has as its target Torsin-1A-interacting protein 2 (Homo sapiens) (UniProt Q8NFQ8). As to the kind of experiment: small molecules binding lysate-expressed LULL1 – cell lysate, human LULL1 lysate, 635/667 nm fluorescence, primary screen (AID 1092).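 Note: probe is lysate of COS7 cells overexpressing human LULL1; score merges per-feature 667 nm fluorescence with signal-to-noise.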 Conditions: small-molecule microarray, hLULL1 lysate binding, 635 nm fluorescence; higher = more signal.
Assay [16] can be described thus: optical density change of DRC41 E. coli – strain DRC41, OD650, 24 h, E. coli filamentation project, primary screen (AID 1093).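 Note: MC1000 strain lacking acrAB efflux and sulA so SOS filamentation is blocked; test concentration not given here.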 Conditions: E. coli DRC41 growth, higher = more signal, called active from +8 up or from −8 down.
Assay [17] in a line: probe aLefty2 binding to arrayed compounds – biochemical, biotinylated probe, 635/667 nm fluorescence, primary screen (AID 1094).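 Note: score merges spot fluorescence near 667 nm with spot signal-to-noise ratio.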 Particulars: small-molecule microarray, higher = more signal.
The test system of assay [18] is Noggin (protein binding on small-molecule microarray). As to the kind of experiment: small molecules binding Noggin protein – biochemical, 635/667 nm fluorescence, primary screen (AID 1095).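 Note: score merges 667 nm feature fluorescence with signal to noise over triplicate slides.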 Conditions: 635 nm fluorescence, higher = more signal.
In assay [19] the target is Neurogenic locus notch homolog protein 3 (Homo sapiens) (UniProt Q9UM47). As to the kind of experiment: small molecules binding NOTCH3 protein – biochemical, 635/667 nm fluorescence, primary screen (AID 1096). Particulars: small-molecule microarray, 635 nm fluorescence, higher = more signal.
Sequence of Neurogenic locus notch homolog protein 3 (Homo sapiens) (Q9UM47 whole entry, looked up): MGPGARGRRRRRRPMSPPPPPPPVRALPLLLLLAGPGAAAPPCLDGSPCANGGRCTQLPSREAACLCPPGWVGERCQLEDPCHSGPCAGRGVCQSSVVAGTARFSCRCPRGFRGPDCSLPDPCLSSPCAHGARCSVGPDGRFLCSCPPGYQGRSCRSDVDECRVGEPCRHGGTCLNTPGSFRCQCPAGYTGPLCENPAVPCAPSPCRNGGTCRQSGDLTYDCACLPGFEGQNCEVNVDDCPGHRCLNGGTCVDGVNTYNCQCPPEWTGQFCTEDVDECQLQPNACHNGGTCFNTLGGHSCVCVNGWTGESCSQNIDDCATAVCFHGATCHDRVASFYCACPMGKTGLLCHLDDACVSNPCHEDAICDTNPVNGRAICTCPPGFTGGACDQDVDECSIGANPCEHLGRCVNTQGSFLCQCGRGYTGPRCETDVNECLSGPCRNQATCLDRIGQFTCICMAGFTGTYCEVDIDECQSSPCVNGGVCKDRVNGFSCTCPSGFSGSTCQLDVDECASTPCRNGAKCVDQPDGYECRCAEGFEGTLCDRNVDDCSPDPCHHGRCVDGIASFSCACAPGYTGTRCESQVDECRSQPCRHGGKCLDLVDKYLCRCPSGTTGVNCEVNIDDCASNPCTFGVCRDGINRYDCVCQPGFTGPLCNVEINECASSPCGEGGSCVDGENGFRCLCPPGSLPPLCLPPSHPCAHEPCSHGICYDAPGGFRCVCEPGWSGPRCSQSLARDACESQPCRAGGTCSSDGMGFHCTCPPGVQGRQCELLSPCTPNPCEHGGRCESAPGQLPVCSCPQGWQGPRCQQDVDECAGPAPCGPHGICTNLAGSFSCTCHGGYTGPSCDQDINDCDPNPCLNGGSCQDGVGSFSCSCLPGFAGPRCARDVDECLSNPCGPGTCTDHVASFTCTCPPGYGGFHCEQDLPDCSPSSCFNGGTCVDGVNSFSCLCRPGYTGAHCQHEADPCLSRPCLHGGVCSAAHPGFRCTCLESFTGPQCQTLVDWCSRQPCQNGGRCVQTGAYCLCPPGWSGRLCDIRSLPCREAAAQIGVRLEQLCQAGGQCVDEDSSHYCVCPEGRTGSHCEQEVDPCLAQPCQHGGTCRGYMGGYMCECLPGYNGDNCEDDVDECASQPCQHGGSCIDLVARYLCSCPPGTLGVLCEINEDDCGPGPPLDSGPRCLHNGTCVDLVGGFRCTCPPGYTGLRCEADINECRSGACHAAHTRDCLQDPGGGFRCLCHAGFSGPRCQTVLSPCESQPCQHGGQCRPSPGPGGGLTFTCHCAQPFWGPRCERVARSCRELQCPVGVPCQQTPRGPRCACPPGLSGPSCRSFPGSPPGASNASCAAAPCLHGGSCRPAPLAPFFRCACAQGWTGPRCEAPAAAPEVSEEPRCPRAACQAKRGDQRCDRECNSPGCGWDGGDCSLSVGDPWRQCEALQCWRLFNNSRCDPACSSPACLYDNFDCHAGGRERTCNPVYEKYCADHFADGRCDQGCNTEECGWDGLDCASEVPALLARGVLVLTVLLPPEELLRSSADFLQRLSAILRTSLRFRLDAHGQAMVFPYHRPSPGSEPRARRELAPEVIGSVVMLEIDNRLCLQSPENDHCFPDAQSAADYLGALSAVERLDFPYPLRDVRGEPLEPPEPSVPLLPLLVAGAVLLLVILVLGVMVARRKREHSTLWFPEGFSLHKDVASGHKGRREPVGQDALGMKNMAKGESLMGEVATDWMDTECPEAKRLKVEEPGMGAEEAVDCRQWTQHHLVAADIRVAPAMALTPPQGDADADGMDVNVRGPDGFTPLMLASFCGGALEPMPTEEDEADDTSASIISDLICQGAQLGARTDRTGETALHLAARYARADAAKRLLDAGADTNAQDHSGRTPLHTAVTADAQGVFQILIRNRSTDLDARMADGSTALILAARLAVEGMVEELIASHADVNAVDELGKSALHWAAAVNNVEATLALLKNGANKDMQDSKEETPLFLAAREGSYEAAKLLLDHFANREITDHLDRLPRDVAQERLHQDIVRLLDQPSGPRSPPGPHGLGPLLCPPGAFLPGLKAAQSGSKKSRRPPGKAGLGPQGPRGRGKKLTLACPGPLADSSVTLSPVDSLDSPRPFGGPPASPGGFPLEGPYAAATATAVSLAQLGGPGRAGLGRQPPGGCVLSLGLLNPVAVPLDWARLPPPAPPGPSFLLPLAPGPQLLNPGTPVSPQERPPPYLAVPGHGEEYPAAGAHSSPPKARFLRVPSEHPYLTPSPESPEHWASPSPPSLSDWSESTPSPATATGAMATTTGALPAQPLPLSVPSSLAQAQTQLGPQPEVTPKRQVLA
Assay [20] is described as follows: probe aEGFR binding to arrayed compounds – biochemical, biotinylated probe, 635/667 nm fluorescence, primary screen (AID 1097).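 Note: probe is a biotinylated anti-EGFR antibody binding compounds printed on slides; score combines fluorescence near 667 nm and signal to noise of each spot.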 Particulars: small-molecule microarray, higher = more signal.

Sequence of Neurogenic locus notch homolog protein 2 (Homo sapiens) (Q04721 whole entry, looked up, canonical isoform): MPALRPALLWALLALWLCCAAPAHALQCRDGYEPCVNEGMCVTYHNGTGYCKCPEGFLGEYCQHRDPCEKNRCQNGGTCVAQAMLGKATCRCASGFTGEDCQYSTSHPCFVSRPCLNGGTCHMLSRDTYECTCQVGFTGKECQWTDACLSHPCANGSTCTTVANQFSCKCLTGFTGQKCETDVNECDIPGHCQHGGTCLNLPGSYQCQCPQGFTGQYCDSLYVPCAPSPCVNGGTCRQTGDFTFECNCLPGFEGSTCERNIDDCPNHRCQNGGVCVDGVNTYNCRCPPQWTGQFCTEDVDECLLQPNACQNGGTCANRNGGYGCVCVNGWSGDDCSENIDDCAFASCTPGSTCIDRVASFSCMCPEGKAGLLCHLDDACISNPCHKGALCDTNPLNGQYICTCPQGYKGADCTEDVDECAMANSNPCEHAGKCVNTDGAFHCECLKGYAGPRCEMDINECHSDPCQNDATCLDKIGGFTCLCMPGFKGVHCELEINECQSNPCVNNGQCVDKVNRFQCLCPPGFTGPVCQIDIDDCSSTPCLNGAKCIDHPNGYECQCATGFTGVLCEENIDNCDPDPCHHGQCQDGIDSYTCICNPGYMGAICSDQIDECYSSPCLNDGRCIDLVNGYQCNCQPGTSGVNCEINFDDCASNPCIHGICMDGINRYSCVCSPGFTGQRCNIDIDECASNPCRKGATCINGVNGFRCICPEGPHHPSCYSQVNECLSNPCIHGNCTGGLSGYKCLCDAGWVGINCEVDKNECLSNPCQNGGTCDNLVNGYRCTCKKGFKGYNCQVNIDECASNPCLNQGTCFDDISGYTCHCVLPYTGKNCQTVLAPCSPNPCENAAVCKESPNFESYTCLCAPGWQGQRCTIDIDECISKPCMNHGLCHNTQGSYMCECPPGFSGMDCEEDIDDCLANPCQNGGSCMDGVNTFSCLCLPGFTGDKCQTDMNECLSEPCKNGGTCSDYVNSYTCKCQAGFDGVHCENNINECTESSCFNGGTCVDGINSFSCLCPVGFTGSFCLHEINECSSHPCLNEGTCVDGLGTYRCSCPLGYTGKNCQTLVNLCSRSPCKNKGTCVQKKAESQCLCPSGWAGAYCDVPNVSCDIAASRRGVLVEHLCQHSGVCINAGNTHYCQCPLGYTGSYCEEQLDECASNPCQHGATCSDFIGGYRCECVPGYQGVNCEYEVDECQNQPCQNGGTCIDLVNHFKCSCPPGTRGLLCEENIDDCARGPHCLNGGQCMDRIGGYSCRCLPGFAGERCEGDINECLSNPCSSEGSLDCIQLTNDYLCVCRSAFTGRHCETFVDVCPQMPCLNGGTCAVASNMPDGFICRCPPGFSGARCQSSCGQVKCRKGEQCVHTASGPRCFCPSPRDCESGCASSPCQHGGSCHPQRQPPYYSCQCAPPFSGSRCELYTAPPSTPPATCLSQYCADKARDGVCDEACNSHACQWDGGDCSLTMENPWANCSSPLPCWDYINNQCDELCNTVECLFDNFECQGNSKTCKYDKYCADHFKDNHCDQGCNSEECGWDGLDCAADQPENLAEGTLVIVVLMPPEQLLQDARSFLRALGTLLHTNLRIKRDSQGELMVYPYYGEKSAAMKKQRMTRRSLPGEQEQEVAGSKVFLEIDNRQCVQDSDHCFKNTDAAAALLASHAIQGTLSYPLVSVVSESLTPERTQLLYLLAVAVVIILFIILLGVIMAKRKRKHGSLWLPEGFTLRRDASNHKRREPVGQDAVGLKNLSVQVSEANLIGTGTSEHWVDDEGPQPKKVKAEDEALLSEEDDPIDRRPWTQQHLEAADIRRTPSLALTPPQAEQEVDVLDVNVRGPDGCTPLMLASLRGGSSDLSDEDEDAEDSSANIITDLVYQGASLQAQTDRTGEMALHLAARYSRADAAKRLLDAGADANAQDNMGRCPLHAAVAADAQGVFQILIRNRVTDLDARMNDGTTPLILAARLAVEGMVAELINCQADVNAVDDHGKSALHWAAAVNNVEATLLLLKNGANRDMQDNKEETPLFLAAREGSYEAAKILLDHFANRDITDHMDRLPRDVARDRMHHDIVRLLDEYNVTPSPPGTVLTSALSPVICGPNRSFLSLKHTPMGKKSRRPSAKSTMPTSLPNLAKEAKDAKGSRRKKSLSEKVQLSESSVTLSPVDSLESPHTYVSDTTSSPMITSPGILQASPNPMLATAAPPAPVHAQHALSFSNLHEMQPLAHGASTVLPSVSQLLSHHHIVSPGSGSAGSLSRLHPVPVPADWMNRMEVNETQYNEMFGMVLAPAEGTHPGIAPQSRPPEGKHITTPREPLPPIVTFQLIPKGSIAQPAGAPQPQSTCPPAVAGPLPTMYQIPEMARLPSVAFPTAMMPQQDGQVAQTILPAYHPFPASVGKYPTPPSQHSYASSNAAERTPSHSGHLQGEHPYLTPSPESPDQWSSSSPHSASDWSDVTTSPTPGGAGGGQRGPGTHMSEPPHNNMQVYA

In the case of `O=C1C[C@]2(c3ccc([N+](=O)[O-])cc3)C(=O)N(CC(F)(F)F)c3cc(CO)ccc3[C@H]2N1CC12CC3CC(CC(C3)C1)C2`, the composite z-score was -0.127 in assay [1]; 0.0228 in assay [2]; -0.101 in assay [3]; 0.0063 in assay [4]; -0.284 in assay [5]; -0.0962 in assay [6]. Besides, the composite z-score in assay [7] is 0.988; in assay [9], 0.0443; in [10] it was -0.249; in [11], 1.08; in assay [15] it was 2.49; in assay [17] it was -0.145. The composite z-score was 0.363 in assay [18], -0.234 in assay [19] and -0.0972 in [20]. For the same molecule, the z-score is -0.659 (inactive) in assay [8]; 0.116 (inactive) in assay [12]; 1.21 (inactive) in [13]; -1.69 (inactive) in [14]; -0.577 (inactive) in assay [16].
As to `CN(C)CCCCCCNC(=O)[C@H]1C[C@H]2C(=O)N[C@@H](CCCCN)C(=O)N2[C@H]1c1ccc(O)cc1`, the composite z-score is 3.42 in assay [1]; 2.29 in [2]; 0.762 in assay [3]; 1.14 in assay [4]; 1.27 in [5]; 2.51 in assay [6]. The composite z-score was determined as 1.5 in [7]; 3.49 in assay [9]; 1.84 in assay [10]; 1.54 in [11]; 4.58 in assay [15]; 1.76 in assay [17]. The figures for the composite z-score in assay [18], in assay [19] and in assay [20] were 2.02, 1 and 1.15, respectively. For the same molecule, the z-score in assay [8] is 0.369 (inactive); in assay [12], -0.329 (inactive); in assay [13], -2.88 (inactive); in assay [14], -0.02 (inactive); in assay [16], -0.151 (inactive).
As to `CC(C)(C)N1CC=CC23O[C@@H]4/C=C\CCCOC(=O)C4[C@H]2C(=O)N(CCO)[C@@H]3C1=O` (stereo not given in full), the composite z-score in assay [1] was 0.29; in [2], -1.05; in [3] it was -0.045; in assay [4], 0.588; in assay [5], -0.931; in assay [6], 0.208. For the same molecule, the composite z-score in [7] is 0.938; in assay [9], -0.681; in assay [10] it was -0.236; in assay [11], -0.344; in assay [15] it was 1.94; in [17], -0.241. Further, the composite z-score in [18] was -0.551; in assay [19], -0.871; in [20] it was -0.272. Moreover, the z-score in [8] is 0.911 (inactive); in assay [12] it was 0.478 (inactive); in [13] it was 0.224 (inactive); in assay [14] it was -0.1 (inactive); in assay [16] it was 1.54 (inactive).
Take `N[C@@H](Cc1ccccc1)Cn1cc(-c2ccccc2)nn1`: the composite z-score was 0.407 in assay [1]; 0.556 in [2]; -0.0613 in [3]; -0.161 in assay [4]; 0.0615 in assay [5]; 0.429 in [6]. For the same molecule, the composite z-score in [7] was 0.198; in [9] it was 0.746; in assay [10] it was -0.186; in assay [11] it was 0.043; in [15] it was 0.196; in assay [17], 0.323. In addition, the results for the composite z-score in assay [18], in [19] and in assay [20] were -0.0062, -0.0488 and -0.0549, respectively. For the same molecule, the z-score was 0.874 (inactive) in [8]; -0.814 (inactive) in assay [12]; -2.18 (inactive) in assay [13]; 0.371 (inactive) in [14]; -3 (inactive) in assay [16].
For the molecule `C=C[C@H](COC(C)=O)N(Cc1ccc(OC(C)=O)c(OC)c1)S(=O)(=O)c1ccc(Br)cc1`, the composite z-score in assay [1] is -0.0411; in assay [2] it was 1.46; in [3] it was 0.125; in assay [4] it was 0.311; in assay [5], 0.86; in assay [6] it was 0.785. The composite z-score in assay [7] was 1.14; in assay [9] it was 0.413; in [10], -0.0024; in [11] it was 0.484; in assay [15], 1.81; in assay [17], 0.15. In addition, the composite z-score in assay [18] came to 0.337; in [19] it was 0.176; in assay [20], 0.312. In addition, the z-score in assay [8] is -3.46 (inactive); in assay [12] it was -2.5 (inactive); in assay [13] it was -1.08 (inactive); in assay [14], 0.105 (inactive); in [16], 1.24 (inactive).
